Assay results reported in ChEMBL document CHEMBL1157539, “Thousands of chemical starting points for antimalarial lead identification” (Nature, 2010).

tested on: Plasmodium falciparum; test: GSK_TCMDC: Inhibition of Plasmodium falciparum Dd2 in whole red blood cells, using parasite LDH activity as an index of growth. Test compounds present at 2uM; assay type: functional

SMILES	Inhibition
CC[C@H]1CN2CC[C@H]1C[C@H]2[C@H](O)c1cc(-c2ccc3ccccc3c2)nc2ccc(OC)cc12.Cl	99%
O=C(/C=C/c1ccsc1)NC1CCC(CN2CCC(c3c[nH]c4ccccc34)CC2)CC1 (configuration not stated)	20%
Cc1[nH]c2ccccc2c1C1=CCN(CCCCC2(C)C(=O)Nc3cccc(F)c32)CC1 (configuration not stated)	90%
COc1ccc(C[C@H]2NC[C@H](O)[C@H]2OC(C)=O)cc1 [ANISOMYCIN]	98%
CCCCCC(C)C(C)c1cc(O)c2c(c1)OC1(C(C)C)CC(O)C(C)C2C1 (configuration not stated)	87%
CC[C@H]1CN2CC[C@H]1C[C@H]2[C@H](O)c1cc(-c2cccc(Cl)c2)nc2ccc(OC)cc12.Cl	99%

tested on: HepG2; test: GSK_TCMDC: Percent inhibition of human HepG2 cell line. Test compounds present at 10uM.; assay type: functional

SMILES	Inhibition
O=C(NC1CCC(CN2CCC(c3c[nH]c4ccccc34)CC2)CC1)c1cc(-c2ccccc2)c(C(F)(F)F)s1 (configuration not stated)	55%
CN(C)CCCOc1ccc(CN2CCC(c3c[nH]c4ccc(NCC5CCCCC5)cc34)CC2)cc1.O=C(O)C(F)(F)F	58%
Cc1cccc2c(C3CCN(CC4CCC(NC(=O)/C=C/c5ccc(Cl)c(Cl)c5)CC4)CC3)c[nH]c12 (configuration not stated)	97%
CCCc1c(C(=O)NC2CCC(CN3CCC(c4c[nH]c5ccccc45)CC3)CC2)cnn1-c1ccccc1 (configuration not stated)	33%
COC(=O)c1ccc(C[C@@H](C)NC[C@H](O)c2cccc(C(F)(F)F)c2)cc1.Cl	1%
CC(C)CNCc1ccc(-c2cccc(CN(C(=O)CCC3CCCC3)C3CCN(Cc4ccccc4)CC3)c2)cc1.O=C(O)C(F)(F)F	62%
